# Results filed as inconclusive are left out. Where a call stands in place of a potency, no number is given. Values without a mark were called inactive. Active and inactive are the calls of the source. Calls follow the shape of the dose curve; as a rule, active = well fitted cell-killing curve with a large enough effect; inconclusive = small, poorly fitted or top-dose-only effect, or effect the other way; inactive = flat fitted curve, though single readings scatter.
# Experiments:
# Experiment in all cases: Primary qHTS to identify gynecologic anti-cancer compounds using libraries of approved drugs and bioactive compounds (AID 1345084); also: nearly all actives have a fitted effect of over 55% in size
# C33A = conditions: Gynecologic cancer cell panel viability, ATPlite luminescence, 48 h; series mostly up to 57.5 µM
# How it was run: (§1)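 Cells, 1,000 per well, plated 16 h, then exposed 48 h at 37 C to compounds. Viability by ATPlite luminescence after 15 min at room temperature.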
# CAOV3 = conditions: Gynecologic cancer cell panel viability, ATPlite luminescence, 48 h; series mostly up to 57.5 µM
# How it was run: as §1
# CASKI = conditions: Gynecologic cancer cell panel viability, ATPlite luminescence, 48 h; series mostly up to 57.5 µM
# How it was run: as §1
# Es-2 = conditions: Gynecologic cancer cell panel viability, ATPlite luminescence, 48 h; series mostly up to 57.5 µM
# How it was run: as §1
# HeLa = conditions: Gynecologic cancer cell panel viability, ATPlite luminescence, 48 h; series mostly up to 57.5 µM
# How it was run: as §1
# Hek293T = conditions: Gynecologic cancer cell panel viability, ATPlite luminescence, 48 h, control line for the selectivity index; series mostly up to 57.5 µM
# How it was run: as §1
# Potency is read from the fitted curve at half-maximal effect.
SMILES,Potency (C33A),Potency (CAOV3),Potency (CASKI),Potency (Es-2),Potency (HeLa),Potency (Hek293T),"activity change, negative = cytotoxicity (C33A)","activity change, negative = cytotoxicity (CAOV3)","activity change, negative = cytotoxicity (CASKI)","activity change, negative = cytotoxicity (Es-2)","activity change, negative = cytotoxicity (HeLa)","activity change, negative = cytotoxicity (Hek293T)"
Cc1cc(Nc2nc(NC(C)c3ncc(F)cn3)ncc2Cl)n[nH]1 (centres undefined),inactive,inactive,inactive,inactive,inactive,inactive,,,,,,
CC(=O)OC1C(OC(=O)c2ccccc2)C2C(C)(C)CC(=O)CC2(C)C23CCC(C)(C2)C(O)CC13 (centres undefined),inactive,inactive,inactive,inactive,inactive,inactive,,,,,,
OC[C@H]1O[C@@H](OC[C@H]2O[C@@H](OC/C=C/c3ccccc3)[C@H](O)[C@@H](O)[C@@H]2O)[C@@H](O)[C@@H]1O,inactive,inactive,inactive,inactive,inactive,inactive,,,,,,
C=CC1(C)CC(OC(=O)/C(C)=C\COC(C)=O)C(C(=C)C(=O)O)C(O)C1C(=C)CO (centres undefined),inactive,inactive,inactive,inactive,inactive,inactive,,,,,,
Cc1cc(C(=O)Nc2cccc(C(=O)Nc3cccc(C(F)(F)F)c3)c2)on1,inactive,inactive,inactive,inactive,inactive,inactive,,,,,,
C=C1C(=O)O[C@@H]2C[C@H](C)[C@@]3(O)C=C(C(C)=O)[C@]4(CC3C[C@H]12)C(=O)O[C@H]1C[C@@H](C)C(CCC(C)=O)=CC[C@H]14 (some centres undefined),inactive,inactive,inactive,inactive,inactive,inactive,,,,,,
C[C@H](N)C(=O)N[C@@H](Cc1ccc(O)cc1)C(=O)N1CCC[C@H]1C(=O)NCC(=O)N[C@@H](CCCCN)C(=O)N[C@@H](Cc1ccccc1)C(N)=O,,,,,,,10.6% [at 11.6 µM],7.8% [at 11.6 µM],6.63% [at 11.6 µM],2.05% [at 11.6 µM],3.06% [at 11.6 µM],13% [at 11.6 µM]
CC1(C)CCCC2(C)C1CC=C1C(=O)OC(O)C12O (centres undefined),inactive,inactive,inactive,inactive,inactive,inactive,,,,,,
C=CC(C)(C)c1[nH]c2ccccc2c1C[C@@H]1NC(=O)[C@H](Cc2c[nH]c3ccccc23)NC1=O,inactive,inactive,inactive,inactive,inactive,inactive,,,,,,
CC1=CC(=O)CC(C)(C)C1/C=C/C(C)O[C@@H]1O[C@H](CO)[C@@H](O)[C@H](O)[C@H]1O[C@@H]1OC[C@](O)(CO)[C@H]1O (some centres undefined),inactive,inactive,inactive,inactive,inactive,inactive,,,,,,
COC1C(CO)OC(n2cnc3c(=O)[nH]cnc32)C1O (centres undefined),inactive,inactive,inactive,inactive,inactive,inactive,,,,,,
CC(=O)O[C@@H](CO[C@@H]1O[C@H](CO)[C@H](O)[C@H](O)[C@H]1O)[C@]1(C)C=C2CC[C@@H]3C(C)(C)[C@@H](O)CC[C@@]3(C)[C@@H]2CC1,inactive,inactive,inactive,inactive,inactive,inactive,,,,,,
O=C(CCCCN1CCOCC1)Nc1ccc(-c2cccnc2)cc1,inactive,inactive,inactive,inactive,inactive,inactive,,,,,,
C[C@@H]1O[C@@H](O[C@@H]2[C@@H](O)[C@H](O[C@H]3[C@H](O[C@H]4CC[C@@]5(C)C(CC[C@]6(C)C5CC=C5[C@@H]7CC(C)(C)CC[C@]7(C(=O)O[C@@H]7O[C@H](CO)[C@@H](O)[C@H](O)[C@H]7O[C@@H]7O[C@@H](C)[C@H](O[C@@H]8O[C@@H](C)[C@H](O)[C@@H](O)[C@H]8O)[C@@H](O)[C@H]7O)CC[C@]56C)[C@@]4(C)CO)O[C@H](C(=O)O)[C@@H](O)[C@@H]3O)O[C@H](CO)[C@H]2O)[C@H](O)[C@H](O)[C@H]1O (some centres undefined),,,,,,,0.245% [at 6.55 µM],5.38% [at 6.55 µM],3.98% [at 6.55 µM],-0.113% [at 6.55 µM],1.1% [at 6.55 µM],2.2% [at 6.55 µM]
c1cn2cc(-c3ccc4cn[nH]c4c3)nc(Nc3ccc(N4CCOCC4)cc3)c2n1,2.24 µM (active),2 µM (active),2.82 µM (active),2.51 µM (active),2.82 µM (active),2.24 µM (active),,,,,,
CCN(CC)Cc1ccc(C(=O)N(CCc2ccccc2OC)[C@@H]2CCNC2)cc1,inactive,inactive,inactive,inactive,inactive,inactive,,,,,,
CC1=CC(=O)CC(C)(C)[C@@]1(O)CC[C@@H](C)O[C@@H]1O[C@H](CO)[C@@H](O)[C@H](O)[C@H]1O,inactive,inactive,inactive,inactive,inactive,inactive,,,,,,
CC(=O)C1=C(C)N(c2cccc(C(F)(F)F)c2)C(=O)N[C@H]1c1ccc(C#N)nc1,,,,,,,16.9% [at 11.6 µM],8.36% [at 11.6 µM],11.8% [at 11.6 µM],6.68% [at 11.6 µM],11% [at 11.6 µM],-1.04% [at 11.6 µM]
O=C(Nc1ccc(S(=O)(=O)Nc2nccs2)cc1)C(c1ccccc1)c1ccccc1,inactive,inactive,inactive,inactive,inactive,inactive,,,,,,
CC(C)[N+]1(C)C2CCC1CC(OC(=O)C(CO)c1ccccc1)C2 (centres undefined),inactive,inactive,inactive,inactive,inactive,inactive,,,,,,

SMILES,Potency (C33A),Potency (CAOV3),Potency (CASKI),Potency (Es-2),Potency (HeLa),Potency (Hek293T),"activity change, negative = cytotoxicity (C33A)","activity change, negative = cytotoxicity (CAOV3)","activity change, negative = cytotoxicity (CASKI)","activity change, negative = cytotoxicity (Es-2)","activity change, negative = cytotoxicity (HeLa)","activity change, negative = cytotoxicity (Hek293T)"
C=CC1(C)C=C2C(=O)OC(=O)C3=C(CCCC3(C)C)C2(O)CC1 (centres undefined),inactive,inactive,inactive,inactive,inactive,inactive,,,,,,
COc1cc2oc(-c3ccc(O)cc3O)cc2c(OC)c1CC=C(C)C,inactive,inactive,inactive,inactive,inactive,inactive,,,,,,
C=C1C(=O)OC2C1C(O)CC1(C)C(O)CCC(C=O)C21 (centres undefined),inactive,inactive,inactive,inactive,inactive,inactive,,,,,,
C=C1C[C@]23C[C@H]1CC[C@H]2C1=C[C@H]2OC(=O)[C@@](C)([C@H]1[C@@H]3C(=O)O)[C@H]2O,inactive,inactive,inactive,inactive,inactive,inactive,,,,,,
CC(=O)/C=C/[C@H]1[C@](C)(O)[C@@H](O)[C@H](OC(C)=O)C2C(C)(C)CCC[C@@]21C (some centres undefined),inactive,inactive,inactive,inactive,inactive,inactive,,,,,,
CN[C@H](CC(C)C)C(=O)N[C@H]1C(=O)N[C@@H](CC(N)=O)C(=O)N[C@H]2C(=O)N[C@H]3C(=O)N[C@H](C(=O)N[C@H](C(=O)O)c4cc(O)cc(O)c4-c4cc3ccc4O)[C@H](O[C@H]3C[C@](C)(N)[C@@H](O)[C@H](C)O3)c3ccc(c(Cl)c3)Oc3cc2cc(c3O[C@@H]2O[C@H](CO)[C@@H](O)[C@H](O)[C@H]2O[C@H]2C[C@](C)(NCc3ccc(-c4ccc(Cl)cc4)cc3)[C@@H](O)[C@H](C)O2)Oc2ccc(cc2Cl)[C@H]1O,inactive,inactive,inactive,inactive,inactive,inactive,,,,,,
Cc1cc(Cl)ccc1COc1ccnn1-c1cc(C(=O)O)ccn1,inactive,inactive,inactive,inactive,inactive,inactive,,,,,,
C/C(=C\CC[C@@H](C)[C@H]1CC(O)[C@@]2(C)C3CC[C@H]4C(C)(C)[C@@H](OC5OCC(O)C(O)C5OC5OC(CO)C(O)C(O)C5O)CC[C@@]45C[C@@]35CC(O)[C@]12C)C(=O)O (some centres undefined),inactive,inactive,inactive,inactive,inactive,inactive,,,,,,
CCOC(=O)c1sc(NC(=O)[C@H](C(C)C)n2c(=O)[nH]c3ccccc3c2=O)nc1C,inactive,inactive,inactive,inactive,inactive,inactive,,,,,,
C=C1CC23CC1CCC2C12OC(=O)C(C)(CCC1O)C2C3C(=O)O (centres undefined),inactive,inactive,inactive,inactive,inactive,inactive,,,,,,
CC1CC[C@]2(C(=O)O)CC[C@]3(C(=O)O)C(=CCC4[C@@]5(C)CC[C@H](O[C@@H]6O[C@H](CO)[C@@H](O)[C@H](O)[C@H]6O)C(C)(C)C5CC[C@]43C)C2C1C (some centres undefined),inactive,inactive,inactive,inactive,inactive,inactive,,,,,,
C[C@@H]1O[C@@H](O[C@H]2[C@H](O[C@H]3[C@H](O)[C@@H](C(=O)O)O[C@@H](O[C@H]4CC[C@@]5(C)C(CC[C@]6(C)C5CC[C@]57OC[C@@]8(CCC(C)(C)CC85)[C@H](O)C[C@]76C)C4(C)C)[C@@H]3O[C@@H]3O[C@H](CO)[C@@H](O[C@@H]4OC[C@@H](O)[C@H](O)[C@H]4O)[C@H](O)[C@H]3O)O[C@H](CO)[C@H](O)[C@@H]2O)[C@H](O)[C@H](O)[C@H]1O (some centres undefined),,,,,,,-0.321% [at 6.55 µM],1.86% [at 6.55 µM],3.57% [at 6.55 µM],-2.01% [at 6.55 µM],1.31% [at 6.55 µM],4.69% [at 6.55 µM]
CON(C)C(=O)[C@H](O)[C@H](Cc1ccccc1)NC(=O)c1cc2cc(Cl)ccc2[nH]1,inactive,inactive,inactive,inactive,inactive,inactive,,,,,,
Cc1cc(C(=O)N2CCCCc3ccccc32)ccc1CNC(=O)N1CCC[C@H]1C(=O)N(C)C,inactive,inactive,inactive,inactive,inactive,inactive,,,,,,
C/C=C/C=C/C=C/C(=O)OC1C=C(C=O)C(O)(C(=O)O)C2(C)CCCC(C)(C)C12 (centres undefined),inactive,inactive,inactive,inactive,inactive,inactive,,,,,,
C[C@@]12C[C@]3(O)O[C@H](O1)[C@]1(COC(=O)c4ccccc4)[C@H]3C[C@@]12O[C@@H]1O[C@H](CO)[C@@H](O)[C@H](O)[C@H]1O,inactive,inactive,inactive,inactive,inactive,inactive,,,,,,
CC1CCC2(C=O)C(CO)=CCCC2C1(C)CC(=O)O (centres undefined),inactive,inactive,inactive,inactive,inactive,inactive,,,,,,
CN(C)CCn1cc(S(=O)(=O)c2cccc(F)c2)c2cccnc21,inactive,inactive,inactive,inactive,inactive,inactive,,,,,,
CC(=O)O[C@@H]1[C@@H](CO)O[C@@](CO)(O[C@H]2O[C@H](COC(=O)/C=C/c3ccccc3)[C@@H](O)[C@H](O)[C@H]2O)[C@H]1O,inactive,inactive,inactive,inactive,inactive,inactive,,,,,,
